Measurements: PubChem BioAssay (NCATS)
Records with an inconclusive call do not appear. Unmarked numbers belong to inactive results. Active and inactive are the calls of the source. The call rests on the fitted dose curve; in most records, active means well fitted curve in the direction sought with a large enough effect; inconclusive means small, poorly fitted or top-dose-only effect, or another doubt; inactive means no such curve, though single readings can be large; an effect the other way counts as inactive or inconclusive.

Assays:
[1] = Primary qHTS for inhibitors of nuclear receptor binding SET domain protein 2 (NSD2) in an isogenic RCH-ACV NSD2 p.E1099K mutant (9B) (AID 1645876)
[2] = Primary qHTS for inhibitors of nuclear receptor binding SET domain protein 2 (NSD2) in an RCH-ACV wild type WT cells (2C) (AID 1645877)
Further: nearly all actives have a fitted effect of over 70% in size.
On the % scale 0 is the no-effect control and ±100 the full control effect; potency means the concentration at half of the fitted maximal effect.

In the case of `CO[C@H]1[C@H](O)[C@H](O[C@H]2CC[C@]3(C)C4CC[C@]5(C)[C@H](C6=CC(=O)OC6)CC[C@]5(O)C4CC[C@@H]3C2)O[C@@H](C)[C@@H]1O` (some centres not stated), the Potency [1] is reported as 22.4 nM (active) and the Potency [2] is reported as 28.2 nM (active).
In the case of `COC1CC(O[C@H]2CC[C@@]3(C)C(=CCC4C3C(O)[C@@H](O)[C@]3(C)[C@@H](C(C)=O)CC[C@]43O)C2)OC(C)C1OC1CC(OC)C(OC2OC(C)C(O)C(O)C2O)C(C)O1` (some centres not stated), the activity change, negative = viability loss [1] is reported as -2.91% [at 9.23 µM] and the activity change, negative = cell killing [2] is reported as -4.48% [at 9.23 µM].
In the case of `C=C[C@H]1[C@H](O[C@@H]2O[C@H](CO)[C@@H](O)[C@H](O)[C@H]2O)OC=C2C(=O)OCC[C@H]21`, the Potency [1] is reported as “inactive” and the Potency [2] is reported as “inactive”.
`C/C=C(\C)C(=O)OC1C(C)OC(OC2C(C)OC(OC3CCC4(C)C(=CCC5C4CCC4(C)C(C(C)OC6OC(COC7OC(CO)C(O)C(O)C7O)C(O)C(O)C6O)CCC54O)C3)CC2OC)C(O)C1OC` (configuration not stated) showed an activity change, negative = viability loss [1] of -3.12% [at 9.23 µM] and an activity change, negative = cell killing [2] of -10% [at 9.23 µM].
For `C/C=C(\C)C(=O)OC1CC2C(CC=C3CC(OC4CC(OC)C(OC5CC(OC)C(OC6OC(C)C(OC7OC(CO)C(O)C(O)C7O)C(OC)C6O)C(C)O5)C(C)O4)CCC32C)C2(O)CCC(C(C)=O)C12C` (configuration not stated), the activity change, negative = viability loss [1] was -7.24% [at 9.23 µM] and the activity change, negative = cell killing [2] was -1.79% [at 9.23 µM].
With `C/C=C(\C)C(=O)O[C@H]1[C@H](OC(C)=O)[C@]2(CO)[C@H](O)[C@H](O)[C@]3(C)C(=CCC4[C@@]5(C)CC[C@H](O[C@@H]6O[C@H](C(=O)O)[C@@H](O)[C@H](O[C@@H]7OC[C@H](O)[C@H](O[C@@H]8OC[C@H](O)[C@H](O)[C@H]8O)[C@H]7O)[C@H]6O[C@@H]6O[C@H](CO)[C@@H](O)[C@H](O)[C@H]6O)C(C)(C)C5CC[C@]43C)[C@@H]2CC1(C)C` (some centres not stated) the activity change, negative = viability loss [1] was -4.86% [at 9.23 µM] and the activity change, negative = cell killing [2] was 2.35% [at 9.23 µM].
